# Source: PubChem BioAssay (National Center for Advancing Translational Sciences (NCATS))
# In the library only some 21% were active in any assay of this set; here they are far more common.
# NS1 function inh: blocks influenza NS1 protein function; Potency, µM (titrated, usually from 46.1 µM), without a hit: at the highest dose activity, positive = more growth; actives 0.4% (n = 270,000); AID 2326; calls by dose curve; also: potency is read from the fitted curve at half-maximal effect; actives are rising curves; nearly all actives have a fitted effect of over 50% in size
#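 In this qHTS, NS1 from influenza A is expressed in budding yeast, where it slows growth. Cells are switched from glucose to 2% galactose medium (pH 6.0, -URA), treated with compound, and growth recovery is read at OD600.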
# Cycloheximide cs: counter-screen for Shiga toxin inhibitors: cycloheximide protein synthesis inhibition; max response, %; actives 12% (n = 300,000); cell reporter, cycloheximide protein synthesis inhibition counterscreen; in the data active = max response mostly above about 13%, no sharp cut-off; inactive = mostly below about 14%; also: read at 38.3 µM for the half of the compounds with a filed dose; 0% is about no effect
# Pf growth 48h: inhibits P. falciparum growth in the first generation, 48 h; P. falciparum luciferase growth in erythrocytes, 48 h; Potency, µM (top dose mostly 28.7 µM), without a hit: at the top dose activity change, negative = inhibition, actives largely listed as inhibitors; actives 5.9% (n = 310,000); also: potency is read from the fitted curve at half-maximal effect; % is scaled to controls: 0 for no effect and ±100 for the full control effect
#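 Erythrocytes infected with P. falciparum carrying an integrated firefly luciferase reporter (2% hematocrit, 0.1% parasitemia final) were exposed to compounds in RPMI 1640 with 0.5% Albumax at 37 C, 5% CO2. Growth inhibition was scored as reduced luminescence.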
# Pf growth 96h: P. falciparum growth inhibition at 96 hour, primary screen for plastid delayed-death inhibitors; AID 504834; actives 6.9% (n = 320,000); P. falciparum luciferase reporter growth, 96 h; Potency, µM (top dose mostly 28.7 µM), without a hit: at the highest dose activity change, negative = inhibition, actives largely listed as inhibitors; also: potency is read from the fitted curve at half-maximal effect; % is scaled to controls: 0 for no effect and ±100 for the full control effect
#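 96 h incubation, 37 C, 5% CO2, of luciferase-reporter P. falciparum-infected RBCs (2% hematocrit, 0.05% parasitemia final) with test compounds; endpoint luminescence.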
# Sm TGR block: inhibitors of Schistosoma mansoni thioredoxin glutathione reductase; purified TGR, DTNB reduction, TNB absorbance 405 nm; Potency, µM (top dose mostly 114 µM), inactives show top-dose activity change, negative = inhibition, actives largely listed as inhibitors; actives 3% (n = 360,000); AID 485364; also: potency is read from the fitted curve at half-maximal effect; % is scaled to controls: 0 for no effect and ±100 for the full control effect; nearly all actives have a fitted effect of over 60% in size
#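 TGR 20 nM + NADPH 100 uM (dispensed conc.), cpd preinc 15 min RT; start with NADPH (500 uM addition) then DTNB (15 mM addition). Kinetic TNB absorbance, 405 nm filter. Four-parameter Hill fit across titration.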
# Shiga inhibitor: Shiga toxin inhibition. Vero cells, Shiga toxin protein synthesis inhibition reporter. inhibition, % at 38.7 µM. actives 9.2% (n = 290,000). AID 2315; in the data active = inhibition mostly above about 28%, no sharp cut-off; inactive = mostly below about 43%; also: 0% is about no effect
# * marks the source's active call; other numbers are inactive results; i = inactive; ? = inconclusive; . = not tested or not shown; + = active, no number. Unless noted, calls follow the shape of the dose curve; as a rule, active = well fitted curve in the direction sought with a large enough effect; inconclusive = small, poorly fitted or top-dose-only effect, or another doubt; inactive = no such curve, though single readings can be large; an effect the other way counts as inactive or inconclusive.
SMILES,NS1 function inh,Cycloheximide cs,Pf growth 48h,Pf growth 96h,Sm TGR block,Shiga inhibitor
CSc1ccccc1OCc1cc(C(=O)N2CCC(c3ccncc3)CC2)no1,-30.2%,18.7*,-18.9%,2.6%,3.0%,10.8
COc1cccc(NC(=O)C(=O)NCC(c2ccc3c(c2)OCO3)N2CCOCC2)c1 (configuration not stated),.,.,.,.,7.2%,.
CC(C)c1ccc(CNNC(=O)c2ccccc2)cc1,-2.2%,51.7*,20.2%,59.0%,-5.8%,75.5*
CCN(CC)S(=O)(=O)c1cc(OC)c(Cl)cc1Cl,-88.9%,27.7*,.,-18.1%,-19.5%,-2.4
O=C(NCCc1ccccc1F)C1CCC(=O)N(Cc2ccccc2F)C1 (configuration not stated),8.4%,18.2*,20.1%,51.3%,?,25.2*
N#CCCSc1ccccc1NC(=O)c1cc(=O)c2ccccc2o1,-16.4%,14.0,0.0%,?,-5.6%,-2.5
CCOc1cc(C(=O)O/N=C(\N)c2ccccn2)cc(OCC)c1OCC,-75.7%,52.9*,?,-17.4%,-1.7%,53.7*
O=C(N/N=C/c1ccc(N2CCCCC2)o1)c1ccccc1,15.0%,37.1*,?,?,7.94µM*,75.5*
COc1ccc(S(=O)(=O)N2CCC(C(=O)NC3CCCCC3)CC2)cc1C,-6.8%,-3.2,4.4%,?,-7.7%,-5.8
Cc1ccc(CSc2nnc([C@@H](N)C(C)C)o2)cc1,.,.,.,.,-10.3%,.
COc1cc(CNC(=O)c2ccccc2NC(=O)C2=C(C)OCCS2)cc(OC)c1OC,1.3%,1.9,13.1µM*,?,-0.6%,13.0
Cc1ccc(C)c(NC(=O)CN(Cc2ccccc2)S(=O)(=O)c2ccc3nc(C)sc3c2)c1,.,.,.,.,-1.2%,.
COc1ccc(C(=O)NC2CCC(O)CC2)cc1S(=O)(=O)NCc1ccc(Cl)cc1 (configuration not stated),.,.,13.1µM*,?,-10.9%,.
CC(=O)c1ccc(N2CCN(CC(=O)NC(=O)NCc3ccccc3)CC2)cc1,.,.,8.8%,17.0%,-6.1%,.
O=C(Nc1nc2ccccc2s1)c1ccccc1[N+](=O)[O-],-0.2%,45.9*,66.0%,?,-21.1%,59.5*
O=C(CN1C(=O)C2CC=CCC2C1=O)N1CCN(c2ccc([N+](=O)[O-])cc2)CC1 (configuration not stated),1.8%,2.7,-6.9%,-19.4%,5.4%,17.8
Cc1cc(C(=O)NC(C)Cc2ccccc2)cc(C)c1[N+](=O)[O-] (configuration not stated),-15.8%,2.4,-3.7%,91.4%,13.5%,28.9
C=CCn1c(=O)/c(=C/c2cc(OC)c(OC)c(OC)c2)s/c1=C(/C#N)c1nc2ccccc2n1C,11.7%,-7.6,5.22µM*,80.0%,-0.5%,-8.2
COc1ccc(Nc2ncnc3sccc23)c(OC)c1,-17.9%,9.0,3.8%,6.7%,5.3%,18.5
COc1cccc(-c2nc(N3CC(C)CC(C)C3)c3ccccc3n2)c1O (configuration not stated),8.4%,-4.4,?,13.1µM*,2.4%,13.3
O=C(c1ccco1)n1nc(-c2ccccc2)nc1SCc1ccccc1,-3.7%,32.5,41.8%,.,-0.2%,30.9
Cc1nc2ccn(Cc3cccs3)c(=O)c2cc1C(=O)NCc1ccccc1,.,.,.,.,-5.2%,.
CCCOc1ccccc1C(=O)N1CCCCC1CCN1CCCCC1 (configuration not stated),.,-4.1,.,.,-0.7%,-2.6
O=C(CN1CCN(C(=O)c2cncn2-c2ccccc2)CC1)Nc1ccccc1Cl,.,.,?,14.7µM*,-12.5%,.
COc1ccc(CNc2oc(/C=C/c3cc(OC)c(OC)c(OC)c3)nc2C#N)cc1,.,.,.,.,3.8%,.
SMILES,NS1 function inh,Cycloheximide cs,Pf growth 48h,Pf growth 96h,Sm TGR block,Shiga inhibitor
O=C(Nc1ccccc1F)c1coc(=O)c(Br)c1,.,51.0*,-9.1%,0.5%,-30.0%,+
COc1ccc(CNC(=O)C2CCN(C(=O)c3ccc(-c4ccccc4)cc3)CC2)cc1,-51.2%,-2.3,-23.6%,-99.4%,-3.1%,-4.0
CCOC(=O)c1sc(=NC(=O)c2c(F)cccc2F)n(C)c1C,-27.1%,39.4*,74.0%,56.3%,4.9%,81.0*
COc1ccc(C(=O)Nc2cc(C(C)=O)c(/C=C/N(C)C)oc2=O)cc1,-2.6%,12.3,52.7%,140.8%,-5.7%,41.3
COc1cc(NC(=O)CCN2CC(C)OC(C)C2)cc(OC)c1 (configuration not stated),-5.2%,-3.1,-10.5%,-22.2%,5.9%,8.7
CC(=NCc1cccnc1)C1=C(O)c2ccccc2C1=O,-10.2%,7.1,?,50.9%,-2.9%,8.3
O=C(NNC(=O)c1ccc(NC(=O)c2ccccc2)cc1)c1ccc(F)cc1,9.9%,-0.8,-18.1%,-44.2%,-18.9%,9.5
CCN(CC)CCNc1ccnc2cc(Cl)ccc12,-1.4%,3.3,0.0738µM*,0.9%,-1.1%,-5.8
C=C1c2cccc(OC)c2O[C@H](C(=O)OCC)[C@@H]1CCC(C)C,.,9.9,.,.,.,i
O=[N+]([O-])c1ccccc1N/N=C/c1cccc(O)c1O,2.2%,29.8*,217.5%,442.0%,-2.8%,115.2*
COCCN1CCN(C(=O)C2CCC(=O)N(CCc3ccccc3)C2)CC1 (configuration not stated),4.3%,1.1,42.5%,9.28µM*,-6.4%,-9.7
CCOc1ccc(C(=O)/C=C/c2cn(CC(O)CN3CCc4ccccc43)c3ccccc23)cc1 (configuration not stated),.,.,.,.,5.1%,.
OCc1cn(-c2ccc(Cl)cc2)nn1,.,5.3,30.5%,11.0%,1.6%,-7.1
CCN(CC)CCCNC(=O)c1cc(-c2ccc(Cl)cc2)on1,2.7%,1.5,?,1.5%,-7.7%,6.0
Cc1ccnc2nc(C(=O)Nc3nccs3)nn12,11.1%,21.7*,68.8%,.,-9.5%,29.1
Cc1cc(C)c(N=Cc2c(O)c3ccccc3oc2=O)c(C)c1,-13.1%,15.4*,10.4µM*,1.7%,0.0%,.
Cc1nn(CCCC(=O)NCc2cccc(F)c2)c(=O)c2nn(-c3ccccc3)c(C)c12,.,.,.,.,0.3%,.
CCOC(=O)N1CCN(S(=O)(=O)N2CCCC(C(=O)NCc3cc(Br)ccc3OC)C2)CC1 (configuration not stated),.,.,.,.,5.1%,.
O=C(COC(=O)c1cccnc1)c1ccc(Cl)c(Cl)c1,0.0%,10.3,9.3%,1.6%,9.3%,46.2
CC(C)C(=O)Nc1cc(C(F)(F)F)ccc1N1CCOCC1,-6.3%,-2.1,?,80.1%,6.0%,-7.3
